# PNC inhibitor: blocks assembly of the perinucleolar compartment. PC3M PTB-GFP, PNC prevalence imaging, 16 h; active compounds read low. activity change (PNC), negative = inhibition, % at 10 µM. 3.1% of 140,000 active. AID 2417;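 active = readout at or below -70, meaning at least 70% loss of cells showing the perinucleolar compartment, a nuclear body marking cancer cells; inconclusive = readout between -30 and a set limit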;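 also: plate controls were DMSO wells for no effect and camptothecin positive control wells for full effect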
#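 PC3M cells stably expressing PTB-GFP, 750–1000 cells/well, treated 16 h at 37 °C with compound (23 nl of library stock), in duplicate. After paraformaldehyde fixation and Hoechst stain, imaged at 20x; PNC prevalence scored by image analysis.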
# ALOX12 inhib: inhibitors of human 12-lipoxygenase (ALOX12) | P18054 | purified 12-hLO, xylenol orange hydroperoxide absorbance | Potency, µM (series often up to 57.1 µM), for the others: top-dose activity change, negative = inhibition, actives largely listed as inhibitors | 0.12% of 150,000 active | AID 1452; active = well fitted inhibition curve with a large enough effect; inconclusive = small, poorly fitted or top-dose-only effect; also: potency is read from the fitted curve at half-maximal effect; nearly all actives have a fitted effect of over 55% in size
#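 Purified human 12hLO (150 nM), preincubated 15 min with compound, then 40 uM arachidonic acid for 30 min, room temperature, Hepes pH 7.0 with 0.01% Triton X-100. Hydroperoxide detected by ferrous iron/xylenol orange; 573/405 nm absorbance ratio gives reaction progress.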
# ALDH1A1 block: ALDH1A1 (human) enzyme inhibition | P00352 | 7.3% of 220,000 active | Potency, µM (series often up to 75.3 µM), for inactives: at the top dose activity, negative = inhibition, hits mostly inhibitors | Purified ALDH1A1, NADH fluorescence, propionaldehyde substrate | AID 1030;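 also: potency is read from the fitted curve at half-maximal effect; plate controls were no enzyme wells and a reference inhibitor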
# Target sequence (P00352 whole entry, looked up): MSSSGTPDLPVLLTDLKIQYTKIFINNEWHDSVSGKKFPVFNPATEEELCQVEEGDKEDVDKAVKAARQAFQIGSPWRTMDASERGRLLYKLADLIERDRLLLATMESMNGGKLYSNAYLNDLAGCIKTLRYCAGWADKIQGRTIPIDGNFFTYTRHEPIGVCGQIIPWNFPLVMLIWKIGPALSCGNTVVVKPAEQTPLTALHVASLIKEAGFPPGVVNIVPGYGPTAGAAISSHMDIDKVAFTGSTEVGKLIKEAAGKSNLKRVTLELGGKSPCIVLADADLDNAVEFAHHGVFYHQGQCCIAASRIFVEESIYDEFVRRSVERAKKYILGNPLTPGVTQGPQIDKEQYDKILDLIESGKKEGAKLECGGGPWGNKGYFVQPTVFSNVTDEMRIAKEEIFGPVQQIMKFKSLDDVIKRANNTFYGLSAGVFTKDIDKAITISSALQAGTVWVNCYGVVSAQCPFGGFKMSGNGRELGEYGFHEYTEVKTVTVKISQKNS
# HPGD inh: blocks human HPGD enzyme activity; purified HPGD, NADH fluorescence kinetic, PGE2 substrate; Potency, µM, inactives show at the top dose activity change, negative = inhibition, most hits filed as inhibitors; 4.3% of 150,000 active; P15428; AID 894; also: potency is read from the fitted curve at half-maximal effect
# Target sequence (P15428 whole entry, looked up): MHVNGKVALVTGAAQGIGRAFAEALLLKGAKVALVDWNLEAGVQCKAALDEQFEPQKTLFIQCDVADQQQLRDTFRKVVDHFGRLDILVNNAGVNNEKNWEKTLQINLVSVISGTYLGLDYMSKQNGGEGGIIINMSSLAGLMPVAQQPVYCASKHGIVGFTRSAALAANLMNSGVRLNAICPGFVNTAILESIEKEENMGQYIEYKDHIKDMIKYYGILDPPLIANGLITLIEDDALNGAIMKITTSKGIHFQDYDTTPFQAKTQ
#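 20 nM HPGD preincubated 15 min at room temperature with compound in 50 mM Tris-HCl pH 8, 0.01% Tween 20. Started with 1 mM NAD+ and 30 uM prostaglandin E2; NADH fluorescence (360/450 nm) read 5 times over 30-s intervals, last minus first.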
# Lamin A splicing: changes lamin A minigene splicing in HeLa cells | Potency, µM (highest dose often 46.1 µM), inactives show at the highest dose ratio change, negative = inhibition, actives largely listed as inhibitors | HeLa LMNA splicing GFP/RFP minigene ratio, 48 h | 0.01% of 200,000 active; active = well fitted inhibition curve with a large enough effect in the signal ratio, with a control signal flat, not every such curve was filed as active; inconclusive = small, poorly fitted or top-dose-only effect, or effect the other way, or a change in a side signal; the % refers to the signal ratio; also: potency is read from the fitted curve at half-maximal effect
#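 S3 HeLa stable clones carrying a lamin A-EGFP splicing minigene plus DsRed2 were seeded at 600 cells/well in Opti-MEM with 2% FBS, pin-dosed and incubated 48 h at 37°C. Acumen cytometry (488 nm) gave the GFP/RFP total-intensity ratio.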
# Starred values were filed as active, the others as inactive; ? = inconclusive; . = no result given; [ ] = another dose, or the depositor's remark. Most compounds without a hit are left out; they make up all but 10% or so of the library. Unless noted, calls follow the shape of the dose curve; as a rule, active = well fitted inhibition curve with a large enough effect (not every such curve was filed as active); inconclusive = small, poorly fitted or top-dose-only effect, or another doubt; inactive = no such curve, though single readings can be large or run the other way. Unless noted, % is scaled to controls: 0 for no effect and ±100 for the full control effect.
SMILES,PNC inhibitor,ALOX12 inhib,ALDH1A1 block,HPGD inh,Lamin A splicing
Cc1ccc(S(=O)(=O)Nc2cccc(Oc3cnccn3)c2)cc1,.,.,7.9µM*,.,.
Cn1c(=O)cc(SCC(=O)NCC2CCCO2)c2ccc(Cl)cc21 (stereo unspecified),-11,-4%,-8%,14µM*,-4%
COc1ccc(CNCc2cccc(Oc3ccccc3)c2)cc1,.,.,14µM*,.,-3%[46 µM]
O[C@@H](c1cc(-c2ccccc2)nc2c1ccc1ccccc12)C1CCCCN1 (stereo partly specified),.,.,0%[13.5 µM],-11%,.
CC(C)CCOc1ccc(C(=O)CCNC(C)C(=O)O)cc1 (stereo unspecified),29,-7%,0.13µM*,-17%,8%
O=C(/C=C/c1ccc2c(c1)OCCCO2)c1ccccc1O,?,0%,-11%,-21%,4%
Oc1cccc(/C=N/Nc2ncnc3c2ncn3Cc2ccccc2)c1,-25,1%,4%,22µM*,1%
Cc1cc2n(n1)SC(Nc1ccc(F)cc1)N2 (stereo unspecified),37,-28%,28µM*,-13%,-3%
Cc1cccc(N2CCN(C(=O)CCn3c(=O)[nH]c4ccccc4c3=O)CC2)c1C,8,-6%,0%,-14%,12%
CCN1C(=O)C(O)(CC(=O)c2cc(C)ccc2C)c2ccccc21 (stereo unspecified),12,2%,?,-10%,-4%
CCS(=O)(=O)Nc1ccc(-c2nnc(SCC(=O)c3cccc(OC)c3)o2)cc1,?,-7%,3.2µM*,?,3%
CC(NC(=O)c1ccc(F)cc1)C(c1cccs1)N1CCN(C)CC1 (stereo unspecified),-116*,11%,11%,-12%,-14%
N=c1n(CCO)c2ccccc2n1CCOc1ccccc1,-11,1%,12%,-4%,3%
Cc1ccc(-n2ncc3c(N4CCC(C(N)=O)CC4)ncnc32)c(C)c1,-17,-4%,-2%,-3%,-5%
CC(C)NC(=O)N1CCC2(CC1)CCN(C(=O)c1csnn1)CC2,.,-2%,2%,-1%,.
Oc1ccccc1/C=N/Nc1cc(N2CCCC2)nc(N2CCCC2)n1,-8,-5%,-7%,-5%,?
CC(C)(C)C(=O)OCc1nc(-c2ccc(Cl)cc2)cs1,.,.,7%,.,.
O=C(O)CSc1c2c(nc3cc(C(=O)N4CCOCC4)ccc13)CCCC2,29,0%,-2%,4µM*,13%[0.0737 µM]
CCC(C(=O)Nc1ccc(C(C)=O)cc1)n1cnc2nc3c(cc2c1=O)CCCC3 (stereo unspecified),.,.,.,.,-9%[46 µM]
CN(C)S(=O)(=O)c1ccc(C(=O)N2CCC(c3nc4ccccc4o3)CC2)cc1,33,0%,28µM*,-6%,-23%
Cc1cccc(-c2nnnn2-c2cccc(C)c2)c1,.,.,4.5µM*,.,13%[46 µM]
COc1ccc(CNC(=O)CCSCc2cccc(Cl)c2)c(OC)c1,-24,-10%,?,28µM*,-7%
C/C(=C\C(=O)C(F)(F)F)Nc1ccc(C(F)(F)F)cc1,?,-3%,22µM*,-4%,-4%
O=C(NCc1ccco1)c1cnn2c1NC(c1ccc(Br)cc1)CC2C(F)(F)F (stereo unspecified),-6,-11%,2%,-26%,?
CC(=C1C(=O)c2ccccc2C1=O)N1CCN(CCN=CC2=C(O)CC(C)(C)CC2=O)CC1,31,3%,14µM*,-4%,7%
SMILES,PNC inhibitor,ALOX12 inhib,ALDH1A1 block,HPGD inh,Lamin A splicing
CC1CCC2=C1C[C@H](C(C)(C)O)CC[C@@H]2C (stereo partly specified),.,.,-5%,-5%,.
COc1ccc(NC(=S)N2CCC(C(=O)N3CCCCCC3)CC2)cc1,-13,-1%,14µM*,-18%,32%
O=C(CC1OC(=O)c2ccccc21)Nc1ccccc1N1CCOCC1 (stereo unspecified),?,-1%,-7%,-3%,1%
CC(=O)Oc1ccc(C(=O)[C@H]2[C@H]3C(=O)N(c4ccc(C)cc4)C(=O)[C@H]3[C@@H]3C=CC=NN32)cc1,-10,-11%,20µM*,?,?
CCOc1cc(C=O)cc(Br)c1OCC(=O)NCCc1ccccc1,.,.,6.3µM*,.,?
Cc1c(Cl)ccc2c1NC(=O)[C@]21[C@@H]2C(=O)N(Cc3ccccc3)C(=O)[C@@H]2[C@@H]2CCCN21,-127*,-29%,2.8µM*,-27%,-13%
O=C(O)/C(Cc1cn[nH]n1)=N\O,.,-4%[11.4 µM],?,-6%,.
CCOC(=O)c1sc2nc(CC(=O)OC)nc(NCCN3CCOCC3)c2c1C,?,0%,?,-18%,-15%
COc1ccc(-c2nc(-c3ccccc3)nc(Cl)c2C#N)cc1,-22,-1%,?,?,-10%
COc1ccc(N2C(S)=C(C#N)C(=O)NC2c2ccc(OC)c(OC)c2)cc1 (stereo unspecified),.,.,?,.,8%[46 µM]
Cc1cc(-n2c(SCC(=O)NCc3ccccc3)nc3ccsc3c2=O)ccc1Cl,.,.,.,.,-7%[46 µM]
OCCC1CN(Cc2cccn2-c2cccnc2)CCN1Cc1ccc(F)cc1 (stereo unspecified),.,.,4%,.,-2%[46 µM]
CCOC(=O)CSc1nnc(CSc2nc3sc4c(c3c(=O)[nH]2)CCCC4)n1-c1ccccc1,67,7%,0%,14µM*,-3%
CC(NC(=O)COC(=O)[C@@H]1CCCN1S(=O)(=O)c1ccccc1F)C12CC3CC(CC(C3)C1)C2 (stereo partly specified),44,-2%,?,-26%,-6%
COc1ccc(NC(=O)C2CCN(S(=O)(=O)c3ccc4c(c3)CCCC(=O)N4)CC2)c(OC)c1,.,.,.,.,-6%[46 µM]
Cc1ccccc1-c1noc(CCC(=O)NCC2CCCO2)n1 (stereo unspecified),3,-7%,2%,16µM*,-7%
Cc1noc(/C=C/c2ccc(-c3ccccc3Cl)o2)c1[N+](=O)[O-],-21,-5%,-1%,-10%,0%
COc1ccc(COC(=O)N/N=C2/C[C@@H](O)[C@@H](O)[C@@H]3[C@H]4C(=O)N(c5ccc(F)cc5F)C(=O)[C@@H]4CC[C@H]23)cc1,.,.,-3%[13.5 µM],.,.
O=C(Cc1ccc(S(=O)(=O)N2CCCC2)s1)Nc1nc2c(s1)CCCC2,-17,-6%,10µM*,-22%,11%
O=C1[C@@H]2C(c3cccnc3)=NO[C@@H]2C(=O)N1c1ccc(Br)cc1,.,.,7.9µM*,.,.
Cc1nc(SCC(=O)c2cc3ccccc3oc2=O)c(C#N)c(-c2ccccc2)c1C(=O)Nc1ccccc1,8,-4%,-19%,-15%,?
Cc1ccc(-c2cc(C(=O)N/N=C/c3ccco3)[nH]n2)cc1,0,-23%,-2%,-9%,-11%
Nc1ccnc2c1ncn2[C@@H]1O[C@H](CO)[C@@H](O)[C@H]1O,.,.,7%,.,.
CC1(C)CC(=O)C(CC(=O)Nc2ccc(S(N)(=O)=O)cc2)=C(O)C1,-90*,4%,?,-13%,-5%
C/C(=N\Nc1ccc([N+](=O)[O-])cc1)c1ccc(-n2nncc2C)cc1,-17,-4%,-13%,8.9µM*,?
O=C(N/N=C1\C(=O)c2cccc3cccc1c23)c1ccc(O)cc1,.,.,10µM*,.,-27%[46 µM]

# Screens: PubChem BioAssay, National Center for Advancing Translational Sciences (NCATS)
